Shown are actives, neighbours in structure and some others; about 2.4% of the full set was active somewhere.
D2 PAM-1: Beta-Arrestin HTS for Positive Allosteric Modulators of the Human D2 Dopamine Receptor: Potentiators; potentiation, % (concentration not given with the values); D(2) dopamine receptor (Homo sapiens), P14416; DiscoveRx D2 beta-arrestin cells, luminescence, 90 min; 100% = 57 uM dopamine signal; 360,000 compounds, 0.23% hits; in the data active means potentiation above about 50%; inconclusive means mostly about 30% to 49%
Target sequence (P14416 whole entry, looked up): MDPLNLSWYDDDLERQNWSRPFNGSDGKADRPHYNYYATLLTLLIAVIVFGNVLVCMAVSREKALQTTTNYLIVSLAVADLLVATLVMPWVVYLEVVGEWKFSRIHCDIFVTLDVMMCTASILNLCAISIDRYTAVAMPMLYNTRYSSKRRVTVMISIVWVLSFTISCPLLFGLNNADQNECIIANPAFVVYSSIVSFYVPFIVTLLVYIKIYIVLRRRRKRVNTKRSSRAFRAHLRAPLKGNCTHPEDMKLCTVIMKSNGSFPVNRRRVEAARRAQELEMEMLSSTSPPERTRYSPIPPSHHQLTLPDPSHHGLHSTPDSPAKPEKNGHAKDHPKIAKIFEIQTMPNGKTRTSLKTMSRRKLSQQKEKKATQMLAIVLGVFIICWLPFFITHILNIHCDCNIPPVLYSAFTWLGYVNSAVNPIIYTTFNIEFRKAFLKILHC
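PathHunter D2 cells, attached overnight at 37 deg C, received compound in DMSO plus dopamine at EC20 (50 nM final) for 90 min at 37 deg C. Beta-arrestin recruitment was read as luminescence after 1 h with detection reagent at ambient temperature.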
D2 ag-1: HTS Assay for Allosteric Agonists of the Human D2 Dopamine Receptor: Primary Screen for Agonists. D(2) dopamine receptor (Homo sapiens), P14416. HEK293 T-REx D2 cells, calcium flux agonist mode. activation, % at 2 µM. 340,000 compounds, 0.53% hits;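 active means activation over 3 SD above normal in the single-dose calcium agonist read, cut at about 30% in these data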
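Calcium-flux readout, 1 cycle/sec over 180 s following compound pin transfer, in inducible HEK293 Trex D2 cells (force-coupled); dopamine controls included. Positive calcium responses during this window marked compounds as potential agonists.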
D2 PAM-2: HTS Assay for Positive Allosteric Modulators of the Human D2 Dopamine Receptor: Primary Screen for Potentiators; D(2) dopamine receptor (Homo sapiens), P14416; HEK293 T-REx D2, calcium flux, EC20 dopamine potentiation; potentiation, % at 10 µM; 340,000 compounds, 0.34% hits;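 active means potentiation over 3 SD above the plate norm, cut at about 30% in these data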
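Tetracycline-induced HEK293 T-REx cells force-coupled to calcium signalling expressed D2; compounds were pin-added after a 10 s baseline, read kinetically 180 s, then an EC20 dopamine challenge followed with a further 180 s calcium read.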
D2 ag-2: Beta-Arrestin HTS for Positive Allosteric Modulators of the Human D2 Dopamine Receptor: Agonists | 360,000 compounds, 0.084% hits | activation, % (test concentration not listed) | D(2) dopamine receptor (Homo sapiens), P14416 | DiscoveRx PathHunter D2 beta-arrestin, luminescence, 90 min; 100% = 57 uM dopamine signal; in the data active means activation above about 40%; inconclusive means between about 15% and that limit
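DiscoveRx PathHunter D2 beta-arrestin cells (2,100/well) attached overnight, then compound-stimulated 90 min at 37 C in HBSS/10 mM HEPES/0.1% Tween-20 buffer; beta-galactosidase complementation read by luminescence after 1 h at ambient temperature. Dopamine 57 uM final (EC100) as control.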
D2 antag: HTS Assay for Allosteric Antagonists of the Human D2 Dopamine Receptor: Primary Screen for Antagonists; D(2) dopamine receptor (Homo sapiens), P14416; HEK293 TREx D2 cells, calcium flux, dopamine EC80; inhibition, % at 10 µM; 340,000 compounds, 2% hits; in the data active means inhibition above about 30%; inactive means below that, where a call was filed
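Antagonism is scored as inhibition of an EC80 dopamine-evoked calcium signal in a force-coupled, tetracycline-inducible HEK293 T-REx D2 line, with compound present 180 s before agonist.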
D3 arrestin ag: qHTS of D3 Dopamine Receptor Agonist: D3 Dopamine Receptor B-arrestin Agonist Confirmatory Assay; shares compounds with D2 ag-1; DiscoveRx D3 beta-arrestin cells, luminescence, 90 min; Potency, µM (doses to about 76.9 µM), most hits filed as activators; 2,300 compounds, 4% hits; AID 720506, 2013; further: nearly all actives have a fitted effect of over 70% in size
D2 ag-3: qHTS of D3 Dopamine Receptor Agonist: D2 Dopamine Receptor B-arrestin Agonist Counterscreen | shares compounds with D2 ag-1 | DiscoveRx PathHunter D2 beta-arrestin, luminescence, 90 min; response scale: percent relative to full dopamine signal | Potency, µM (doses to about 76.9 µM), most hits filed as activators | 2,300 compounds, 5.9% hits | AID 720507, 2013; further: nearly all actives have a fitted effect of over 70% in size
Each line names hits and unclear results; the compound was inactive in the other large screens (follow-up assays come after a bar, where shown). Unless noted, the call rests on the fitted dose curve; in most records, active means well fitted activation curve with a large enough effect; inconclusive means small, poorly fitted or top-dose-only effect; inactive means flat fitted curve, though single readings scatter.

CCCCN(Cc1cccs1)S(=O)(=O)c1cc(-c2cc(C)no2)ccc1C	none (no result: D2 PAM-1, D2 ag-2, D2 antag)
CCn1c(=O)c2cc(C(=O)N3CCN(c4cccc(OC)c4)CC3)sc2c2ccccc21	none (no result: D2 PAM-1, D2 ag-2, D2 antag)
O=C(CN(c1cccc(C(F)(F)F)c1)S(=O)(=O)c1ccccc1)N1CCOCC1	D2 ag-2 inconclusive
COc1ccccc1CNC(=O)c1ccc(-c2nc(CS(=O)c3ccc(C)cc3)c(C)o2)cc1 (stereo not given)	none (no result: D2 PAM-1, D2 ag-2, D2 antag)
COc1ccc(NC(=O)CN2CCN(S(=O)(=O)c3ccc(Br)cc3)CC2)c(OC)c1	none
COc1ccc2c(c1)c1c(c(=O)n(-c3cccc(C)c3)c(=O)n1CC(=O)NCC1CCCO1)n2C (stereo not given)	none (no result: D2 PAM-1, D2 ag-2, D2 antag)
COc1ccc(N(C(=O)c2cccc(C)c2)S(=O)(=O)c2ccc(C)cc2)cc1	none (no result: D2 PAM-1, D2 ag-2, D2 antag)
CC(C)Nc1nc(Cl)nc(NC2CCCCC2)n1	none
COc1ccc(-c2nc3sc(CCNC(=O)c4ccc(C(C)(C)C)cc4)c(C)n3n2)cc1	none (no result: D2 PAM-1, D2 ag-2, D2 antag)
Cc1ccc(Cc2nc3ccccc3nc2SCC(=O)NCc2ccccc2Cl)cc1	none (no result: D2 PAM-1, D2 ag-2, D2 antag)
Cc1nnc(SCc2ccccc2Cl)c2cc3occc3n12	none (no result: D2 PAM-1, D2 ag-2, D2 antag)
COc1cc([N+](=O)[O-])ccc1NC(=O)CCN1C(=O)C2C3CCC(C3)C2C1=O (stereo not given)	none (no result: D2 ag-1, D2 PAM-2, D2 antag)
Cc1oc(-c2ccccc2F)nc1CN1CCC(C(=O)NCc2cccs2)CC1	D2 ag-1 52.2 | D3 arrestin ag inactive | D2 ag-3 inactive
Cc1cc(C)n(CC(=O)O)n1	none
Cc1ccc(CCNC(=O)c2cc3ccccn3n2)cc1	none (no result: D2 PAM-1, D2 ag-2, D2 antag)
O=C(Nc1ccnn1C1CCN(C/C=C/c2ccccc2)CC1)C1CCCC1	D2 ag-1 58.2 | D3 arrestin ag inactive | D2 ag-3 inactive
COc1ccc(C(=O)CCN2CCN(c3ccccc3F)CC2)cc1	D2 antag 81.5 | D3 arrestin ag inactive | D2 ag-3 inactive
Cn1ccc2cc(S(=O)(=O)N3CCCN(C(=O)Nc4ccccc4Br)CC3)ccc21	none (no result: D2 PAM-1, D2 ag-2, D2 antag)
O=C(CCN1CCN(c2ccccc2)CC1)Nc1ccc2c(c1)OCO2	D2 ag-1 102.6, D2 ag-2 inconclusive, D2 antag 108.3 | D3 arrestin ag inconclusive | D2 ag-3 inconclusive
COc1cccc(-n2sc3c(c2=S)-c2cc(OC)ccc2NC3(C)C)c1	none
O=S(=O)(c1ccc(Br)s1)N1CCN(CCOc2ccccc2)CC1	D2 ag-1 43.2, D2 antag 53.0 | D3 arrestin ag inconclusive | D2 ag-3 inactive
CCN(CC(=O)Nc1ccccc1C(F)(F)F)C(=O)c1ccc2c(=O)n3c(nc2c1)CCC3	none
CCOc1cc(C)c(S(=O)(=O)NC2CC(C)(C)NC(C)(C)C2)cc1C	none
Cc1onc(-c2c(Cl)cccc2Cl)c1C(=O)N1CCc2ccccc2C1	D2 ag-1 72 | D3 arrestin ag inactive | D2 ag-3 inactive
COc1ccc(CC(C)N2CCN(c3ccccc3)CC2)cc1OC (stereo not given)	D2 ag-1 64.7, D2 ag-2 inconclusive, D2 antag 66.2 | D3 arrestin ag inactive | D2 ag-3 inconclusive
COc1cc2[nH]c(=O)n(CCC(=O)NCCCN3CCN(c4ccccc4F)CC3)c(=O)c2cc1OC	D2 ag-1 51, D2 antag 96 | D3 arrestin ag inconclusive | D2 ag-3 inactive
COCCNC(=O)CCCn1c(SCC(=O)c2ccc(Br)cc2)nc2c(sc3ccccc32)c1=O	none (no result: D2 PAM-1, D2 ag-2, D2 antag)
Cc1onc(-c2ccccc2)c1C(=O)NNC(=S)NC(=O)/C=C/c1ccccc1	D2 ag-1 31 | D3 arrestin ag inactive | D2 ag-3 inactive
CC(C)(C)c1ccc(C(=O)Nc2nc3nc(-c4ccccc4)cc(=O)n3[nH]2)cc1	none (no result: D2 PAM-1, D2 ag-2, D2 antag)
CCOc1ccc(Br)cc1C1C(C(=O)Nc2ccccc2OC)=C(C)Nc2nnnn21 (stereo not given)	none (no result: D2 PAM-1, D2 ag-2, D2 antag)
O=C(/C=C/c1ccc2c(c1)OCO2)Nc1nc(-c2ccccc2)cs1	none
OCC[C@H]1C[C@@H](O)[C@H](O)[C@]2(OCc3ccccc32)O1	none | D3 arrestin ag inactive | D2 ag-3 inactive
COc1cc(/C=C/C(O)=C/C(=O)/C=C/c2ccc(O)cc2)ccc1O	D2 ag-1 48.0 | D3 arrestin ag inactive | D2 ag-3 inactive
CSc1nsc(SCC(=O)Nc2ccc(OC(C)=O)cc2)n1	none
O=C(Nc1ccc(C(=O)N2CCN(c3ccccc3F)CC2)cc1)c1nsc2ccccc12	none (no result: D2 PAM-1, D2 ag-2, D2 antag)
CCCN(CCC)CCCNC(=S)Nc1ccc2nc(N3CCN(CC)CC3)cc(C)c2c1	none | D3 arrestin ag inactive | D2 ag-3 inactive
CN(CC(=O)Nc1ccc(C#N)cc1)Cc1ccc(Cl)c(Cl)c1	none
N#C/C(=C\c1ccc(-c2ccc(F)cc2)o1)C(=O)Nc1nc(-c2cccs2)cs1	none
CCOc1ccc(NC(=O)CN(C)C(=O)C2CSC3(C)CCC(=O)N23)cc1OCC (stereo not given)	none | D3 arrestin ag inactive | D2 ag-3 inactive
c1ccc(OCCN2CCOCC2)cc1	D2 ag-1 37.5 | D3 arrestin ag inactive | D2 ag-3 inactive
